Test results as given in PubChem BioAssay.
Where “and” joins values, the source holds several entries; their conditions need not be identical. Identical values can stand only once.

Target: Pro-neuregulin-1, membrane-bound isoform (Homo sapiens) (UniProt Q02297)
Assay: NRG1 binders on small-molecule microarrays, primary screen, psychiatric disease protein project, biochemical, small-molecule microarray, fluorescence 635/667 (AID 1075);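 note: score combines 667 nm spot fluorescence with signal to noise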
Settings: NRG1 binding, 635 nm fluorescence, higher = more signal

Chain of Pro-neuregulin-1, membrane-bound isoform (Homo sapiens) (Q02297 whole entry, looked up, canonical isoform): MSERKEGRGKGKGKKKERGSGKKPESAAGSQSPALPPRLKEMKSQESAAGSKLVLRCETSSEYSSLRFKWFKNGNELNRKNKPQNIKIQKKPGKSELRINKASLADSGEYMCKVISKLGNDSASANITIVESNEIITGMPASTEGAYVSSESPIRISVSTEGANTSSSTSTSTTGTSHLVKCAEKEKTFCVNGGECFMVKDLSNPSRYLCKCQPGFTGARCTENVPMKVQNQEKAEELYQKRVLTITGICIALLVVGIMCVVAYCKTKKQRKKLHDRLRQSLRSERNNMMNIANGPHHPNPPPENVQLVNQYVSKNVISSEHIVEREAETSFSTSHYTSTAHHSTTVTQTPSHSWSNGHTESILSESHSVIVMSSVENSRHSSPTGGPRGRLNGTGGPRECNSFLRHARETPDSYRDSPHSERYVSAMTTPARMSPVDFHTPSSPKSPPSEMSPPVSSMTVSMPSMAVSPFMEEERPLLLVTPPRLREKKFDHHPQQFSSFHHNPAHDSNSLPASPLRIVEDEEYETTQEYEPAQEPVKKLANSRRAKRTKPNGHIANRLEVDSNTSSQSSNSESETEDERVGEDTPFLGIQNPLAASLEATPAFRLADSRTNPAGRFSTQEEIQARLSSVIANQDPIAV

Structure (SMILES)	composite z-score
C=CCN1C(=O)[C@]2(O[C@H](CCn3cc(CCO)nn3)[C@@H]([Si](C)(C)c3ccc(OC)cc3)[C@@H]2C)c2cc(N3C(=O)c4cccc5cccc3c45)ccc21	1.19 and 0.465
COC(=O)[C@@]1(Cc2ccc(F)cc2)[C@H]2c3cc(C(=O)N4CCCC4)n(Cc4c(CO)[nH]cc(C)c4=O)c3C[C@H]2CN1C(=O)c1ccccc1	1.92 and 1.21
C=CCN(CCCCC)C(=O)C1N(c2c(Cl)cccc2CO)C(=O)C2C(C(=O)O)C3C=CC21O3 (stereo unspecified)	-0.855 and -0.992
C=CCN(C(=O)C1N(c2c(Cl)cccc2CO)C(=O)C2C(C(=O)O)C3C=CC21O3)C(C)(C)C (stereo unspecified)	0.0516 and -0.736
COC(=O)[C@@]1(Cc2ccc(OC)cc2)[C@H]2c3cc(C(=O)N(C)C)n(Cc4ccc(O)c(OC)c4)c3C[C@H]2CN1C(=O)c1ccccc1	2.15 and 1.85
C=CCN(C(=O)C1N(C(C)(C)CO)C(=O)C2C(C(=O)O)C3C=CC21O3)c1ccc(OC)cc1 (stereo unspecified)	-0.16 and -1.32
C[N+](C)(C)CCCCNC(=O)[C@@H]1C[C@@H]2C(=O)N[C@@H](CCCC[N+](C)(C)C)C(=O)N2[C@@H]1c1cccc(OCCO)c1	-0.181 and -0.179
CCCC[C@@H]1CN2[C@@H](CC[C@@H](C)[C@@H]2c2ccc(Br)cc2)C(=O)O1	0.48 and 0.847
CCN1C(=O)[C@H]2[C@H]3[C@H](O)[C@H](O)CC(=NOC)[C@@H]3CC[C@H]2C1=O	-0.319
C=C[C@H](OC)[C@@H](O)c1ccc(OCCO)cc1	-0.102 and -0.296
COC(=O)C1=C(C)N(Cc2ccccc2)[C@]23O[C@](C(=O)OC)(C(=O)N2[C@@H]1c1ccccc1)[C@@H](c1ccccc1)[C@@H]3C(=O)c1ccccc1	0.489 and -0.621
